Screen size: about 340,000 compounds; about 3,300 (0.97%) were called active.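 How the source made its calls: active means maximum activity change below -70%; inconclusive means maximum activity change from -70% to -50%; inactive means maximum activity change above -50%.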 The full list was thinned out, with actives kept by preference.
system: Potassium voltage-gated channel subfamily H member 2, brain isoform KCNH2 3.1 (human); assay: qHTS for Inhibitors of KCHN2 3.1: Mutant qHTS; conditions: U2OS KCNH2 3.1, thallium flux FluxOr; hits give low values
How it was run: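 Kinetic fluorescence (2 min after stimulation buffer) measures Tl+ influx through KCNH2 3.1 expressed by viral transduction in U2OS cells; the rate constant is normalized against DMSO controls serving as positive and negative references.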
On the % scale 0 is the no-effect control and ±100 the full control effect.

Structure (SMILES) | activity change
CCCn1c(N)c(C(=O)CSc2nnc(Cc3cccs3)n2C2CC2)c(=O)[nH]c1=O | 7.67% (inactive)
CCOC(=O)c1c(S(=O)(=O)Nc2cccc(Cl)c2)c(C)n(C)c1C | -89.7% (active)
OCC1OC(n2cnc3c(N4CCCC4)ncnc32)C(O)C1O (stereo unspecified) | 3.35% (inactive)
COc1ccc(Nc2ccc3ccccc3c2)cc1 | -0.36% (inactive)
CCOc1ccc(NC(=O)CN2CCN(CC(=O)Nc3ccc(OC)cc3)CC2)cc1 | -89.9% (active)
O=C(COC(=O)c1ccc(F)cc1)Nc1ccc2c(c1)OCO2 | -1.18% (inactive)
COc1ccc(S(=O)(=O)N2CCC(C(=O)NCCC(=O)Nc3ccccc3OC)CC2)cc1 | 7.34% (inactive)
O=C(c1cc2cc(F)ccc2[nH]1)N1CCN(c2ccc(F)cc2)CC1 | -39.9% (inactive)
O=C1c2ccccc2C(=O)N1CCCCCCN1C(=O)c2ccccc2C1=O | 6.18% (inactive)
NC(CSC(c1ccccc1)(c1ccccc1)c1ccc(-c2ccccc2)cc1)C(=O)O (stereo unspecified) | -0.906% (inactive)
Cc1cccc(N2CCC(NCc3c(C(=O)N4CCCCC4)nc4c(C)cccn34)CC2)c1 | -70.6% (active)
O=S(=O)(c1cccs1)N1CCc2ccccc2C1 | 6.27% (inactive)
CCOC(=O)CSc1nc2c(sc(=S)n2CCc2ccccc2)c(=O)n1Cc1ccco1 | -91% (active)
COc1ccc(CN2CCNC(=O)C2CC(=O)NCc2cn[nH]c2-c2ccccc2)c(F)c1 (stereo unspecified) | -3.5% (inactive)
Cc1ccccc1C#CC1=CC(=O)CC(C)(C)C1 | -7.29% (inactive)
CC(=O)Nc1ccc(NC(=O)CCCNC(=O)c2ccc(Cl)cc2)cc1 | 7.78% (inactive)
OC(COc1ccccc1)CN1CCN(c2cccc(Cl)c2)CC1 (stereo unspecified) | -33.9% (inactive)
C[C@@H]1CN([C@@H](C)CO)C(=O)c2cc(Br)cnc2O[C@H]1CN(C)Cc1ccc(-c2ccccc2)cc1 | -85.7% (active)
COCOCCn1cc(CN2CCS(=O)(=O)N(Cc3ccc(-c4ccc(OC)cc4)cc3)C(CC(C)C)C2=O)nn1 (stereo unspecified) | -1.8% (inactive)
O=C1[C@H]2[C@@H](c3ccc(Cl)cc3)N3C(=O)N(c4cccc(F)c4)C(=O)[C@@]3(Cc3ccccc3)[C@H]2C(=O)N1C1CCCCC1 | -11.3% (inactive)
Cc1cc(=O)oc2cc(NC(=O)C3CC(=O)N(Cc4ccccc4)C3)ccc12 (stereo unspecified) | -71% (active)
O=C(C1CCN(C2CCN(Cc3cccc4c3OCO4)CC2)CC1)N1CCOCC1 | 1.54% (inactive)

Structure (SMILES) | activity change
N#CCCN(C(=S)Nc1ccc(Cl)c(Cl)c1)C1CCCCC1 | -7.86% (inactive)
O=C(NCc1nnnn1-c1ccc(Cl)cc1)c1ccc([N+](=O)[O-])o1 | -3.24% (inactive)
COc1ccccc1-n1c(SCC(=O)Nc2ccc(Cl)cc2)nc(O)c(Cc2ccccc2)c1=O | 4.83% (inactive)
COc1ccc(C(=O)NC2CC2)cc1OC1CCN(Cc2ccc(SC)cc2)CC1 | -111% (active)
N#Cc1ccc(OCC(=O)Nc2nc(-c3ccccn3)cs2)cc1 | 6.83% (inactive)
CCOC(=O)c1c(C)[nH]c(C)c1C(=O)COC(=O)/C=C/c1cccc([N+](=O)[O-])c1 | -1.51% (inactive)
Cc1cc(/C=C2/SC(=O)N(CC(=O)OC(C)C)C2=O)c(C)n1C | -7.88% (inactive)
COCCn1c(SCC(=O)Nc2ccc(F)cc2F)nc2c(c1=O)SCC2 | -5.38% (inactive)
O=C(COC(=O)c1cncc(Br)c1)Nc1ccc(S(=O)(=O)N2CCOCC2)cc1 | -6.79% (inactive)
O=C(O)C1CCCN1c1nc(Cl)ccc1[N+](=O)[O-] (stereo unspecified) | -2.11% (inactive)
CCOC(=O)C1CCN(Cc2c(C(=O)N3CCOCC3)nc3c(C)cccn23)CC1 | -6.64% (inactive)
COc1cccc(CC2(CO)CCCN(Cc3ccc(OC(F)F)cc3)C2)c1 (stereo unspecified) | -90.5% (active)
Cc1ccc(C(=O)OCC(=O)NC2CCCCCCC2)cc1C | 8.83% (inactive)
Cc1ccc(C(=O)N2CCCc3ccccc32)c(Cl)c1 | 1.37% (inactive)
Cc1cccnc1NC(=O)CSc1nnc(COc2ccc(C(C)C)cc2)n1C | 13.2% (inactive)
CN(C(=O)c1cccc(NC(=O)Cc2cccc([N+](=O)[O-])c2)c1)C1CCCCC1 | 18.4% (inactive)
O=C(NCCN1CCOCC1)c1cccc(S(=O)(=O)Nc2ccc(F)cc2)c1 | -9.37% (inactive)
Cc1ccc(C(c2nnnn2CS(=O)(=O)c2ccc(C)cc2)N2CCC(C(N)=O)CC2)cc1 (stereo unspecified) | 1.37% (inactive)
C[C@H]1CN([C@@H](C)CO)S(=O)(=O)c2ccc(-c3cccc(F)c3)cc2O[C@@H]1CN(C)C | -7.52% (inactive)
Cc1nc(N2CCN(c3ccccn3)CC2)c2c(C)c(C(=O)Nc3ccc(F)cc3)sc2n1 | -101% (active)
CC1CC(NC(=S)N(C)C)CC(C)(C)C1 (stereo unspecified) | -0.254% (inactive)
CCCC(NC(=O)c1ccccc1)c1nc2ccccc2n1Cc1ccc(C(=O)OC)o1 (stereo unspecified) | -82% (active)

Structure (SMILES) | activity change
CC(=O)c1ccc(NC(=O)N[C@@H](Cc2ccccc2)C(=O)O)cc1 | 0.757% (inactive)
CCc1nccn1S(=O)(=O)c1cccc([N+](=O)[O-])c1 | -98.3% (active)
C/C(COc1ccccc1)=N\NC(=O)c1nnn(-c2nonc2N)c1-c1ccc(C)cc1 | 1.24% (inactive)
Cc1cccc(S(=O)(=O)N(C)C[C@@H]2OCc3cnnn3CCCC(=O)N([C@H](C)CO)C[C@@H]2C)c1 | 15.7% (inactive)
O=C(NCCN1CCOCC1)c1ccc2c(c1)N(Cc1cccc(Cl)c1)C(=O)c1ccccc1S2(=O)=O | 17.1% (inactive)
CC(C)(C)OC(=O)CNC(=O)c1[nH]cnc1C(=O)N[C@@H](Cc1ccccc1)C(=O)OCc1ccccc1 | -2.87% (inactive)
CC(C)c1ccc(-c2noc(C3CCCN(S(C)(=O)=O)C3)n2)cc1 (stereo unspecified) | -21.4% (inactive)
CCOC(=O)CSc1nc2c(c(=O)n(Cc3ccccc3Cl)c(=O)n2C)n1C | -10.8% (inactive)
Cc1ccc(C)c(NC(=S)NNC(=S)Nc2ccc(C(C)C)cc2)c1 | -96.6% (active)
CCCCN(C)CCCNC(=O)c1cc(-c2cccs2)nc2ccccc12 | -71.7% (active)
CC(=O)c1ccc(OCC(O)CN2CCN(S(=O)(=O)c3cccc(Br)c3)CC2)cc1 (stereo unspecified) | -4.78% (inactive)
CN(CCN1CCOCC1)Cc1nc(-c2ccc3c(c2)OCO3)no1 | 3.94% (inactive)
C#CCN(C[C@H]1[C@H](OC(=O)NC2CCCC2)[C@H](OC(=O)NC2CCCC2)C[C@H]2C(=O)N(c3ccccc3)C(=O)[C@@H]12)S(=O)(=O)c1ccc(C)cc1 | -1.45% (inactive)
CC1(C)NC(=O)N(CC(=O)Nc2ccc(-c3ccccc3)cc2)C1=O | -11% (inactive)
O=C(CN1CCSCC1)N/N=C/c1ccc(F)cc1 | 1.88% (inactive)
COc1cc(C(=O)N2CCOC23CCN(Cc2ccccc2)CC3)cc(OC)c1OC | -5.15% (inactive)
C=CCOc1cccc(C2C(C(=O)c3ccc(C)o3)=C(O)C(=O)N2CCN2CCOCC2)c1 (stereo unspecified) | -2.42% (inactive)
N#Cc1cccc(NC(=O)CCC2CCCC2)c1 | -4.75% (inactive)
CCc1noc(C)c1C(=O)OCC(=O)c1ccc(NC(=O)CC(C)C)cc1 | 7.88% (inactive)
O=C(O)C(=Cc1ccc([N+](=O)[O-])cc1)CCc1ccccc1 | -2.12% (inactive)
Cc1ccc(C(=O)NC(C)c2ccccc2)cc1Br (stereo unspecified) | -9.99% (inactive)
O=C(NC1CCCC1)c1cc(-c2ccccc2)on1 | 4.52% (inactive)

Structure (SMILES) | activity change
Cc1ccc(S(=O)(=O)N2C[C@@H](C)[C@]3(C2)[C@H](O)[C@H](OC(=O)NCc2ccccc2)C[C@H]2C(=O)N(c4ccccc4)C(=O)[C@H]23)cc1 | 5.25% (inactive)
CCCNC(=O)c1ccc(N2CCC3(CC2)CC(c2ccc(Cl)cc2)=NO3)c([N+](=O)[O-])c1 | -83.7% (active)
Cc1ccc(Oc2ccc3c(c2)C(=O)N(c2cccc4cccnc24)C3=O)cc1 | -1.2% (inactive)
O=C(NCCN1CCOCC1)/C(=C/c1ccc(F)cc1)NC(=O)c1ccccc1 | -9.2% (inactive)
O=C(NCC(F)(F)F)c1ccc(S(=O)(=O)NCCc2ccc3c(c2)OCCO3)cc1 | -2.33% (inactive)
CCCc1ccc(OCC(O)CN2CCN(C(=O)OCC)CC2)cc1 (stereo unspecified) | -6.68% (inactive)
CC1=C(C(=O)N2CCOCC2)CC(CC(=O)NCCN2CCOCC2)C(=O)N1CCC1=CCCCC1 (stereo unspecified) | 16% (inactive)
O=C1C=C(c2cccc(Cl)c2)C[C@@H](c2ccc(F)cc2)C1 | 2.02% (inactive)
COc1ccc(-c2ccc(CN3C(CC(C)C)C(=O)N(Cc4cn(CC5CCCCC5)nn4)CCS3(=O)=O)cc2)cn1 (stereo unspecified) | -18% (inactive)
COc1cc(C2C(C#N)=C(N)Oc3n[nH]c(-c4ccccn4)c32)cc(OC)c1OC (stereo unspecified) | -3.63% (inactive)
CCCCNC(=O)CSc1nc2n[nH]c(C)c2c(=N)n1-c1cccc(Cl)c1C | -75.1% (active)
C[C@@H]1CN([C@@H](C)CO)C(=O)c2c(c3ccccc3n2C)-c2ccccc2CO[C@H]1CN(C)C(=O)C1CC1 | 14.8% (inactive)
COc1cc2[nH]c(=O)n(Cc3ccc(C(=O)NC4CCN(Cc5ccccc5)CC4)cc3)c(=O)c2cc1OC | -8.47% (inactive)
Cc1ccc(C(=O)NNc2ncnc3ccccc23)cc1 | -135% (active)
COc1ccc(S(=O)(=O)N2CCN(CC(=O)N3CCNC3=O)CC2)cc1OC | 12.9% (inactive)
COc1cc(-c2nnc(NC(=O)CS(=O)(=O)c3ccc(Cl)cc3)o2)cc(OC)c1OC | 3.81% (inactive)
Cc1cc(=O)c2ccc(NC(=O)c3ccccc3)cc2[nH]1 | 3.07% (inactive)
Cc1ccc(C(=O)NC(C)C(c2cccs2)N2CCOCC2)cc1C (stereo unspecified) | 2.91% (inactive)
Cc1cc(=O)oc2cc(NC(=O)C(C)Oc3ccccc3)ccc12 (stereo unspecified) | 16.9% (inactive)
Cc1ccc(-c2nc3ccc(Cl)cn3c2Cc2ccccc2)cc1 | -5.74% (inactive)
